Assay results from PubChem BioAssay AID1159580 (chemical genetic matrix, 2015).
Where “and” joins values, the source holds several entries; their conditions need not be identical. Identical values can stand only once. The campaign covered roughly 5,500 compounds. About 2,000 (36%) were called active. Inconclusive results (about 18%) are left out. No stated cut-off is given here; in the data, active means normalized growth mostly below about 0.91 (no sharp cut-off); inconclusive means no clear call, values can overlap the other calls; inactive means mostly above about 0.92. The list shows a part of the results.

Test: chemical genetic growth profiling, strain panel (AID 1159580);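 further: tested at 20 µM; growth read once vehicle control cultures reached saturation at 30 °C; 1 = growth at the plate median or of vehicle wells; lower values mean less growth of the strain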
Details: S. cerevisiae deletion strains, growth OD

Measured: normalized growth

COc1cc([C@@H]2c3cc4c(cc3[C@H](OC(C)=O)[C@H]3COC(=O)[C@H]23)OCO4)cc(OC)c1OC
inactive: locus YAL021C, strain ccr4, hits give low values 0.992 | locus YAL026C, strain drs2, hits give low values 1.01 | locus YAL030W, strain snc1, hits give low values 0.999 | locus YBL061C, strain skt5, hits give low values 1.01 | locus YBR009C, strain hhf1, hits give low values 1.01 | locus YBR021W, strain FUR4, hits give low values 0.956 | locus YBR023C, strain chs3, hits give low values 1 | locus YBR171W, strain sec66, hits give low values 1.02 | locus YBR229C, strain ROT2, hits give low values 0.99 | locus YBR231C, strain swc5, hits give low values 1 | locus YBR279W, strain paf1, hits give low values 0.976 | locus YCL011C, strain gbp2, hits give low values 1 | locus YCL016C, strain dcc1, hits give low values 1.01 | locus YCL029C, strain bik1, hits give low values 0.986 | locus YCL061C, strain MRC1, hits give low values 1.01 | locus YCL069W, strain vba3, hits give low values 0.999 | locus YCR088W, strain abp1, hits give low values 1.01 | locus YDL005C, strain med2, hits give low values 1.01 | locus YDL035C, strain GPR1, hits give low values 1.02 | locus YDL040C, strain nat1, hits give low values 0.996 | locus YDL074C, strain BRE1, hits give low values 0.991 | locus YDL101C, strain DUN1, hits give low values 0.998 | locus YDL134C, strain PPH21, hits give low values 1.03 | locus YDL185W, strain tfp1, hits give low values 0.983 | locus YDL192W, strain arf1, hits give low values 1.01 | locus YDR001C, strain nth1, hits give low values 0.999 | locus YDR069C, strain doa4, hits give low values 1.02 | locus YDR101C, strain arx1, hits give low values 0.996 | locus YDR137W, strain rgp1, hits give low values 0.884 | locus YDR159W, strain sac3, hits give low values 1.01 | locus YDR162C, strain NBP2, hits give low values 1.02 | locus YDR195W, strain ref2 1 | locus YDR297W, strain sur2, hits give low values 0.998 | locus YDR318W, strain mcm21, hits give low values 0.987 | locus YDR334W, strain swr1, hits give low values 1.01 | locus YDR335W, strain msn5, hits give low values 0.998 | locus YDR388W, hits give low values 0.98 | locus YDR392W, strain spt3, hits give low values 1.01 | locus YDR502C, strain sam2, hits give low values 0.989 | locus YEL003W, strain gim4, hits give low values 1.01 | locus YEL037C, strain rad23, hits give low values 1 | locus YEL061C, strain CIN8 (second series), hits give low values 0.996 | locus YEL061C, strain CIN8, hits give low values 1 | locus YER015W, strain faa2, hits give low values 1.02 | locus YER016W, strain bim1, hits give low values 1 | locus YER110C, hits give low values 0.96 | locus YER111C, strain swi4, hits give low values 1.01 | locus YER155C, strain BEM2 (second series), hits give low values 1.04 | locus YER155C, strain BEM2, hits give low values 0.983 | locus YER167W, strain BCK2, hits give low values 0.998 | locus YFR010W, strain ubp6, hits give low values 1 | locus YGL078C, strain dbp3, hits give low values 0.971 | locus YGL086W, strain mad1, hits give low values 0.997 | locus YGL167C, strain pmr1, hits give low values 1.02 | locus YGL173C, strain kem1, hits give low values 1.01 | locus YGL227W, strain vid30, hits give low values 1 | locus YGL240W, strain doc1, hits give low values 1.01 | locus YGL248W, strain PDE1, hits give low values 0.996 | locus YGL253W, strain hxk2, hits give low values 1.01 | locus YGR135W, strain pre9, hits give low values 0.986 | locus YGR252W, strain gcn5, hits give low values 0.983 | locus YHR013C, strain ard1, hits give low values 0.988 | locus YHR027C, strain rpn1, hits give low values 1 | locus YHR030C, strain SLT2, hits give low values 0.996 and 0.987 | locus YHR079C, strain IRE1 (second series), hits give low values 0.988 | locus YHR079C, strain IRE1, hits give low values 0.98 | locus YHR094C, strain hxt1, hits give low values 0.973 | locus YHR129C, strain ARP1, hits give low values 1 | locus YHR142W, strain chs7, hits give low values 0.996 | locus YHR200W, strain rpn10, hits give low values 0.988 | locus YIL066C, strain RNR3, hits give low values 1.01 | locus YIL073C, strain SPO22, hits give low values 0.98 | locus YIL125W, strain kgd1, hits give low values 0.987 | locus YIR030C, strain dcg1, hits give low values 0.974 | locus YJL092W, strain hpr5, hits give low values 1.01 | locus YJL095W, strain BCK1 (second series), hits give low values 1 | locus YJL095W, strain BCK1, hits give low values 1.01 and 1.04 | locus YJL115W, strain asf1, hits give low values 1.01 | locus YJL129C, strain trk1, hits give low values 1 | locus YJL134W, strain LCB3, hits give low values 0.993 | locus YJL154C, strain vps35, hits give low values 1.01 | locus YJL164C, strain tpk1, hits give low values 1.01 | locus YJL166W, strain qcr8, hits give low values 0.995 | locus YJL168C, strain set2, hits give low values 0.977 | locus YJL187C, strain SWE1 (second series), hits give low values 1 | locus YJL187C, strain SWE1, hits give low values 0.99 | locus YJR043C, strain POL32, hits give low values 1.03
